Source: PubChem BioAssay AID2796 (The Scripps Research Institute Molecular Screening Center, 2010)
Out of some 320,000 compounds screened, about 8,000 (2.5%) were called active. No stated cut-off is given here; in the data, active means activation above about 47%; inactive means the rest. Only a selection was taken, and actives are over-represented in it overall.

These compounds were tested against Aryl hydrocarbon receptor (Homo sapiens) (UniProt P35869) (assay: AHR activators, primary screen, cell-based, luminescence, luciferase reporter, human (AID 2796;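 further: 0% = vehicle wells and 100% = reference agonist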)). Settings: AHR-responsive luciferase reporter cells, at 5 µM, stronger effect = higher value.
Chain of Aryl hydrocarbon receptor (Homo sapiens) (P35869 whole entry, looked up): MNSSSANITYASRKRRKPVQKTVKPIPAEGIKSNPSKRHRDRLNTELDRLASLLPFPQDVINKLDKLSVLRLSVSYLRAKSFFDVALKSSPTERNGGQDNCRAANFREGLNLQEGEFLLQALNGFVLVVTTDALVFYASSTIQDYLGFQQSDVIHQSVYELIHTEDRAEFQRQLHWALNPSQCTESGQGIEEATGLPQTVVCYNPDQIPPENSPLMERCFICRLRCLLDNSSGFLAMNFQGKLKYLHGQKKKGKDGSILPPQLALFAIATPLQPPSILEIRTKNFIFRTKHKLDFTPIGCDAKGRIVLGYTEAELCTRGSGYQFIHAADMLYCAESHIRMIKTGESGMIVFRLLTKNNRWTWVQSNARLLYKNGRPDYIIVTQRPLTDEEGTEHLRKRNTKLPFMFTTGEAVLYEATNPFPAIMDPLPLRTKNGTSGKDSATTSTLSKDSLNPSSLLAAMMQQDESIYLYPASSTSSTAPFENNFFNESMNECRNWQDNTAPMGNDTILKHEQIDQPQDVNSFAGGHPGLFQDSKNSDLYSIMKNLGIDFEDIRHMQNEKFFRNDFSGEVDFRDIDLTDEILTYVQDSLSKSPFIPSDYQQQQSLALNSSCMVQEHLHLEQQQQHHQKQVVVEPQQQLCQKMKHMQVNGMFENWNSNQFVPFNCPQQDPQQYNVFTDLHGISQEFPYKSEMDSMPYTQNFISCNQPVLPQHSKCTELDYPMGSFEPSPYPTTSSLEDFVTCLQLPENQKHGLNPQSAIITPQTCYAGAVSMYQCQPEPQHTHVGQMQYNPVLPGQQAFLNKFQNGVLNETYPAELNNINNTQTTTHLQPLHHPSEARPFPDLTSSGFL

activation, inactive:
Cc1cnc(C(=O)OCc2c(C)cc(C(C)(C)C)cc2C)cn1 3.96%
CNC(=S)NNC(=O)c1oc2nc(-c3ccccc3)cc(-c3ccco3)c2c1N 15.9%
O=C(Nc1ccccc1Cl)c1ccccc1S(=O)(=O)c1ccccc1[N+](=O)[O-] 2.48%
Cn1c2ccccc2c2c(C(=O)N3CCN(c4ccc(F)cc4)CC3)cn(C3CCCC3)c(=O)c21 12.2%
O=C(Nc1ncc([N+](=O)[O-])s1)C1COc2ccccc2O1 (stereo not drawn) 6.36%
CCc1ccc(NC(=O)C(=O)N/N=C(\C)CC(=O)NCCOC)cc1 8.77%
CNC(=O)c1c(NC(NC(=O)c2ccco2)C(=O)c2ccc(Cl)cc2)sc2c1CCCC2 (stereo not drawn) 1.8%
COc1cccc(CC(=O)Nc2ccc(-c3csc(C)n3)cc2)c1 -4.95%
COc1cc(OC)cc(-c2nc3ccccc3c(=O)n2NC(=O)c2cccnc2Cl)c1 4.93%
CN(CC(=O)NCCc1ccc(S(N)(=O)=O)cc1)CC(=O)Nc1ccc(F)c(F)c1F 1.42%
CCCCNC(=S)N/N=C1\CCCCc2ccccc21 13.7%
CCCc1cc(=O)oc2c(C)c(OCC(=O)N3CCC(C(=O)O)CC3)ccc12 0.65%
CN(c1ccccc1)c1ccc(/C=c2\s/c(=C(/C#N)C(=O)C(C)(C)C)n(Cc3ccco3)c2=O)cc1 0.79%
Cc1cc(=O)oc2cc(OCC(=O)Nc3nnc(C4CC4)s3)ccc12 9.3%
O=C(Nc1ccccc1C(=O)NCCCn1ccnc1)c1ccc(Cl)cc1Cl 20.3%
CC1CCN(C(=O)C2CCN(S(=O)(=O)N3CCC4(CC3)OCCO4)CC2)CC1 0.37%
O=C(NCc1ccc2c(c1)OCO2)C(=O)NCC1OCCN1S(=O)(=O)c1ccc(F)cc1 (stereo not drawn) 1.35%
CC1CCN(c2ccc([N+](=O)[O-])c(SCCO)c2)CC1 13.1%
C/C(=N\Nc1nc(N2CCOCC2)nc(N2CCOCC2)n1)c1ccc([N+](=O)[O-])cc1 0.4%
Cn1ccnc1-c1nnn(-c2ccc(F)cc2)n1 -1.09%
CN(C)S(=O)(=O)c1ccc(NC(=O)COC(=O)c2n[nH]c3ccccc23)cc1 6.56%
O=C(NNS(=O)(=O)c1ccc(F)cc1)C1CCCCC1 -0.99%
O=C(CCc1nc(-c2ccccc2)no1)Nc1cccc(C(=O)NC2CC2)c1 0.82%
CN(C(=O)COC(=O)Cn1cnc2c1c(=O)n(C)c(=O)n2C)C1(C#N)CCCCC1 -0.97%
CCc1ccc(CNC(=O)C2CCN(c3nnc(C)c4c(C)n(-c5ccc(C)cc5)nc34)CC2)cc1 1.85%
CC(=O)c1ccc(NC(=O)CCNS(=O)(=O)c2cc(Br)cnc2N)cc1 2.25%
COc1ccc(CNC(=O)CN(c2ccc(OC)c(Cl)c2)S(=O)(=O)c2ccc(C)cc2)cc1 4.87%
CC1CCN(C(=S)c2cccc([N+](=O)[O-])c2)CC1 -3.58%
COc1ccccc1/C=C/C(=O)NC(=S)N1CCOCC1 43%
Cc1cc(C)nc(NC(=O)c2cccc([N+](=O)[O-])c2)c1 40.8%
O=C(NCC#CCSc1nnc(-c2cccc3ccccc23)o1)c1cccs1 -2.43%
COc1ccc2nc3n(c(=O)c2c1)-c1ccc(Cl)cc1C(=O)NC3Cc1ccccc1 (stereo not drawn) 1.56%
O=C(Nc1ccc(NC(=O)c2ccc3c(c2)OCO3)cc1)c1cccc(Cl)c1 -2.05%
O=C(c1cc(C(=O)N2CCN(c3ccc(F)cc3)CC2)cc([N+](=O)[O-])c1)N1CCN(c2ccc(F)cc2)CC1 3.86%
Nc1nc(O)c(CC(=O)O)s1 1.52%
CCOC(=O)C1CCN(CC(=O)Nc2ccc(OC)c(S(=O)(=O)N3CCCCC3)c2)CC1 -1.58%
CCN(CC)C(=O)CC1(c2ccccc2OC)CCOC(C(C)C)C1 (stereo not drawn) -3.4%
CCC(CC)c1nnc(NC(=O)/C=C/c2ccco2)s1 46.2%

activation, active:
C/C(=N/NC(=S)Nc1ccccc1)c1ccc2c(c1)OCO2 111%
CSc1ncccc1C(=O)Nc1nc2ccc(F)cc2s1 79.2%
CN1C(=O)/C(=C\c2cc(Br)cs2)c2ccccc21 62.1%
COc1ccc(CCNc2nc(-c3cccc(NC(C)=O)c3)cs2)cc1OC 59%
Cc1ccc(NC(=O)Nc2cccnc2)cc1 83.7%
Cc1cc(=O)oc2c1c(C)nn2-c1ccc(Cl)cc1 58%
CC1CCc2sc3nc(N4CCN(CCO)CC4)n4ncnc4c3c2C1 (stereo not drawn) 61.8%
O=C(CCCCCN1C(=O)c2cccc3cccc(c23)C1=O)NCc1ccco1 76.8%
Fc1ccc(CSc2nnc(-c3cc4c(s3)-c3ccccc3CC4)o2)cc1 51.6%
Cn1nc(-c2ccccc2)c2cc([N+](=O)[O-])ccc21 67.7%
